Laboratory results from ChEMBL document CHEMBL1961873, “Compounds: GSK PKIS; Assays: Nanosyn kinase panel” (2012).
Where “and” joins values, the source holds several entries; their conditions need not be identical. Equal values may be shown once.

Legend:
[1] = target: Ribosomal protein S6 kinase alpha-6 (Homo sapiens) (UniProt Q9UK32); details: at 1 µM;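 further: each value is a mean inhibition of RSK4 from a GSK PKIS panel screen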
[2] = target: T1, Serine/threonine-protein kinase Sgk1 (Homo sapiens) (UniProt O00141); details: at 0.1 µM
T1 sequence (whole entry): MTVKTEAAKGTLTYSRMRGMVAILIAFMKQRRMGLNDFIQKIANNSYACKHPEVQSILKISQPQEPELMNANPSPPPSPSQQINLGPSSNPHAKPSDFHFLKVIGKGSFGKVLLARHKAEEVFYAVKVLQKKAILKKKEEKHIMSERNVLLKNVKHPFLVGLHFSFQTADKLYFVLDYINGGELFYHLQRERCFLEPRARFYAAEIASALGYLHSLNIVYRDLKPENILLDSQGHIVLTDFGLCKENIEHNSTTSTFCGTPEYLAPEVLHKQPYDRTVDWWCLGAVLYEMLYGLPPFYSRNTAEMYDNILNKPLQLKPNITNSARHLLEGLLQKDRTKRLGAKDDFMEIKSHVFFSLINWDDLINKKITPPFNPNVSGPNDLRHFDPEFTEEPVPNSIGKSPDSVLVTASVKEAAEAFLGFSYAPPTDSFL

[3] = target: T1, Serine/threonine-protein kinase Sgk1 (Homo sapiens); details: at 1 µM
[4] = target: T2, Serine/threonine-protein kinase Sgk2 (Homo sapiens) (UniProt Q9HBY8); details: at 0.1 µM
T2 sequence (whole entry): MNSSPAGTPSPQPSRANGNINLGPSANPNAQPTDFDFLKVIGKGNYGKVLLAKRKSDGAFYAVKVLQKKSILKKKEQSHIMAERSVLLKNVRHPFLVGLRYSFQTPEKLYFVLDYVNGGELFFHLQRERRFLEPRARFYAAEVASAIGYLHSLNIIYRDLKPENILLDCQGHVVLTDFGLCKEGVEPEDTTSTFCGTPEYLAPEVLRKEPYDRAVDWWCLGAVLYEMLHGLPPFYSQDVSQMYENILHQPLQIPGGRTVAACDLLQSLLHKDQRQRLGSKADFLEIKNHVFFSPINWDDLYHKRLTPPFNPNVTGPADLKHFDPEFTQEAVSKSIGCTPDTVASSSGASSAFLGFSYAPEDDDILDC

[5] = target: T2, Serine/threonine-protein kinase Sgk2 (Homo sapiens); details: at 1 µM
[6] = target: T3, Serine/threonine-protein kinase Sgk3 (Homo sapiens) (UniProt Q96BR1); details: at 0.1 µM
T3 sequence (whole entry): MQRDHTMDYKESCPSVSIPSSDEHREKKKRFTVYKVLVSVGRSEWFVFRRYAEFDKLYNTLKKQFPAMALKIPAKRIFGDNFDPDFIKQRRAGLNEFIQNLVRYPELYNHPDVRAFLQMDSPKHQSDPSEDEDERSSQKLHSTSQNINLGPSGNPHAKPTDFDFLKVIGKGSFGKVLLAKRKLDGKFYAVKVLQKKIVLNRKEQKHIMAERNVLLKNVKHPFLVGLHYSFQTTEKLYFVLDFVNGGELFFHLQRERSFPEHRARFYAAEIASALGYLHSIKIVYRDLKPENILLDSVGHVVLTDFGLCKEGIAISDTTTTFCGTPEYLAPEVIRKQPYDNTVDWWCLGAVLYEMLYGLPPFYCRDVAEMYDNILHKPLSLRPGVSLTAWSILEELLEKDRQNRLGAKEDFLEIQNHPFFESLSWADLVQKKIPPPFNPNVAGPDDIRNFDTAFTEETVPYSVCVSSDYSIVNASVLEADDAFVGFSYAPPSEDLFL

[7] = target: T3, Serine/threonine-protein kinase Sgk3 (Homo sapiens); details: at 1 µM
[8] = target: 5'-AMP-activated protein kinase catalytic subunit alpha-1 (Homo sapiens) (UniProt Q13131); details: at 0.1 µM
Sequence of 5'-AMP-activated protein kinase catalytic subunit alpha-1 (Homo sapiens) (Q13131 whole entry, looked up): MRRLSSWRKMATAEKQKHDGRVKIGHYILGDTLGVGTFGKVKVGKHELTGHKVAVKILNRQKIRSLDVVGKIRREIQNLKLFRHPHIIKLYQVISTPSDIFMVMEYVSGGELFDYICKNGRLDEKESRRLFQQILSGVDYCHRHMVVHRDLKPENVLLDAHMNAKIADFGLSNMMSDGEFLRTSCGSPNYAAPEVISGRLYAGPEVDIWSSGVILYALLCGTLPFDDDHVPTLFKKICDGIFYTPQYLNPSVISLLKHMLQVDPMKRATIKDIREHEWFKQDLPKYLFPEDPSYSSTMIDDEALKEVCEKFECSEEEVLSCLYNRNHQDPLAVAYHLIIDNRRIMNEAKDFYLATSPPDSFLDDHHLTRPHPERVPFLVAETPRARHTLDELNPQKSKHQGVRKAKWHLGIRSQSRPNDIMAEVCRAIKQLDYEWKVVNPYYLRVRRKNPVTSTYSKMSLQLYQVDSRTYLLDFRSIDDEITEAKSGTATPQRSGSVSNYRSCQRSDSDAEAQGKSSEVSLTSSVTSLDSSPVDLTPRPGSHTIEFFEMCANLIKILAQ

[9] = target: 5'-AMP-activated protein kinase catalytic subunit alpha-1 (Homo sapiens) (UniProt Q13131); details: at 1 µM
[10] = target: 5'-AMP-activated protein kinase catalytic subunit alpha-2 (Homo sapiens) (UniProt P54646); details: at 0.1 µM
Sequence of 5'-AMP-activated protein kinase catalytic subunit alpha-2 (Homo sapiens) (P54646 whole entry, looked up): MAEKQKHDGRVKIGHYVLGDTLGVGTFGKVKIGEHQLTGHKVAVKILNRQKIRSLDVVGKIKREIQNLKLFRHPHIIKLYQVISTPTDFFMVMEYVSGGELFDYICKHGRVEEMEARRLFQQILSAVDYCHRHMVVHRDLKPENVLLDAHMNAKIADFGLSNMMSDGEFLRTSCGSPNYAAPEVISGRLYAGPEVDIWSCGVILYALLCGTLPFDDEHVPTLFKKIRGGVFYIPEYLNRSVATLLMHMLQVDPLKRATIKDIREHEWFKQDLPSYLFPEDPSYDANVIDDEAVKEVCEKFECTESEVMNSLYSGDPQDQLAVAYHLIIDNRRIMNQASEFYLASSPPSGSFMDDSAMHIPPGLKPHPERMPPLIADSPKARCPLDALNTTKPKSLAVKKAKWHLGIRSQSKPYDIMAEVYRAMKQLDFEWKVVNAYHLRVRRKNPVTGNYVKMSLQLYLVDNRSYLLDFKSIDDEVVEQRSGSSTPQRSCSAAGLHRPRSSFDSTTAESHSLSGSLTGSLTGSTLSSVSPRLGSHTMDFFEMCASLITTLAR

[11] = target: 5'-AMP-activated protein kinase catalytic subunit alpha-2 (Homo sapiens) (UniProt P54646); details: at 1 µM
[12] = target: T4, NUAK family SNF1-like kinase 1 (Homo sapiens) (UniProt O60285); details: at 0.1 µM
T4 sequence (whole entry): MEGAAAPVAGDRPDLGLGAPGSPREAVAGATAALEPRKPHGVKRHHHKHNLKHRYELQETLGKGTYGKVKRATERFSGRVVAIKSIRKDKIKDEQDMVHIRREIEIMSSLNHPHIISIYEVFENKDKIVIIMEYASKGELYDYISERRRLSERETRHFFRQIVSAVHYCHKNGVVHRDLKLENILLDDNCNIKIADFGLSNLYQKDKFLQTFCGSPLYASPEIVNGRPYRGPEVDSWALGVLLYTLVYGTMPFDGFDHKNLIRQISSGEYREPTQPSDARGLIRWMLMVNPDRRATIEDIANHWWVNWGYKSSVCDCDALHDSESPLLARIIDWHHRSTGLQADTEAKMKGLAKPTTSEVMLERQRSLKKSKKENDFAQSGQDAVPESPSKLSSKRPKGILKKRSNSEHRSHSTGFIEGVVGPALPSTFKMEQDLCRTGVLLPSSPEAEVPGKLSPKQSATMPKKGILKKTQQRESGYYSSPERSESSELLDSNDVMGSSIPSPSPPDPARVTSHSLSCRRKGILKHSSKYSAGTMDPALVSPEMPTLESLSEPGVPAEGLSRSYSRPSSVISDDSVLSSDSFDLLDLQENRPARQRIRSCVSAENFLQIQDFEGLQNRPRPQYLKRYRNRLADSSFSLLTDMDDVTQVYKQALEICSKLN

[13] = target: T4, NUAK family SNF1-like kinase 1 (Homo sapiens); details: at 1 µM
[14] = target: T5, Serine/threonine-protein kinase BRSK1 (Homo sapiens) (UniProt Q8TDC3); details: at 0.1 µM
T5 sequence (whole entry): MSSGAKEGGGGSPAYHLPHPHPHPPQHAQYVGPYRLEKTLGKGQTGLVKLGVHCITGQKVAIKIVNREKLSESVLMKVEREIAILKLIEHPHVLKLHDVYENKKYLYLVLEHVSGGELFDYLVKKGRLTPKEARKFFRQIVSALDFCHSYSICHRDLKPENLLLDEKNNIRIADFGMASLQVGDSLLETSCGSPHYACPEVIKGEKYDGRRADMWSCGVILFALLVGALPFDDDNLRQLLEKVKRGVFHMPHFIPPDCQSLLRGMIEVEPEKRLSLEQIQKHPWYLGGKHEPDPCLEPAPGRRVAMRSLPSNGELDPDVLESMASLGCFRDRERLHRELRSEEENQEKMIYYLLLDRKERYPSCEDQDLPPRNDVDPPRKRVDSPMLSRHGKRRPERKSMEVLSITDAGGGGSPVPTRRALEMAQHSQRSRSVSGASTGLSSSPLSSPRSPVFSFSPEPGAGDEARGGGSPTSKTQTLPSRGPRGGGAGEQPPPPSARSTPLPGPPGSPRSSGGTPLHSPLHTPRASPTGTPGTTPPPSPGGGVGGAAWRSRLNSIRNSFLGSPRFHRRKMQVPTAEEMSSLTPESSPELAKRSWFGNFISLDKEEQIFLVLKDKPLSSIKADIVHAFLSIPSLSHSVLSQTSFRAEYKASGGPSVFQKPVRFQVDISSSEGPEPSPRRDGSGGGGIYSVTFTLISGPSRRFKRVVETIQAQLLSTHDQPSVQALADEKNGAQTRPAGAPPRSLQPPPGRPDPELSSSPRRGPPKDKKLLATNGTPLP

[15] = target: T5, Serine/threonine-protein kinase BRSK1 (Homo sapiens); details: at 1 µM
[16] = target: T6, Serine/threonine-protein kinase BRSK2 (Homo sapiens) (UniProt Q8IWQ3); details: at 0.1 µM
T6 sequence (whole entry): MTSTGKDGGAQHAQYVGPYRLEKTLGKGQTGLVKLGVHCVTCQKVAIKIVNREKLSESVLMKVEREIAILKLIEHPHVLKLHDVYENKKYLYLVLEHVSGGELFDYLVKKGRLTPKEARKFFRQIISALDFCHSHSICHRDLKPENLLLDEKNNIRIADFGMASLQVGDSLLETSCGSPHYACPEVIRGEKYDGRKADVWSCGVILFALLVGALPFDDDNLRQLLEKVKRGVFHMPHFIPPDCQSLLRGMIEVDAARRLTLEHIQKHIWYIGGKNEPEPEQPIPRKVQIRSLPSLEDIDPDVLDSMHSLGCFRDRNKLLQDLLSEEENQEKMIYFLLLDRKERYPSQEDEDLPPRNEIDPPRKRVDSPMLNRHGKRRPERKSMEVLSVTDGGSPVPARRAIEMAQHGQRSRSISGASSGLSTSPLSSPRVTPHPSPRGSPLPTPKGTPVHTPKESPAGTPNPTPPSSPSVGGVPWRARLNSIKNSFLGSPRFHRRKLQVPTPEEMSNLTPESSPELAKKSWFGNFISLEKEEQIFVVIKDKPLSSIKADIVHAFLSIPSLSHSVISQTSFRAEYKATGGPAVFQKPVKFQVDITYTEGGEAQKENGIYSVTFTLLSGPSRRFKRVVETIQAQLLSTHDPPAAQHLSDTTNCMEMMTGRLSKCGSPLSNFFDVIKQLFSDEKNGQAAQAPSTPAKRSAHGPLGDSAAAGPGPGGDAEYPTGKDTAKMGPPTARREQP

[17] = target: T6, Serine/threonine-protein kinase BRSK2 (Homo sapiens); details: at 1 µM
[18] = target: Calcium/calmodulin-dependent protein kinase type 1D (Homo sapiens) (UniProt Q8IU85); details: at 0.1 µM
Sequence of Calcium/calmodulin-dependent protein kinase type 1D (Homo sapiens) (Q8IU85 whole entry, looked up): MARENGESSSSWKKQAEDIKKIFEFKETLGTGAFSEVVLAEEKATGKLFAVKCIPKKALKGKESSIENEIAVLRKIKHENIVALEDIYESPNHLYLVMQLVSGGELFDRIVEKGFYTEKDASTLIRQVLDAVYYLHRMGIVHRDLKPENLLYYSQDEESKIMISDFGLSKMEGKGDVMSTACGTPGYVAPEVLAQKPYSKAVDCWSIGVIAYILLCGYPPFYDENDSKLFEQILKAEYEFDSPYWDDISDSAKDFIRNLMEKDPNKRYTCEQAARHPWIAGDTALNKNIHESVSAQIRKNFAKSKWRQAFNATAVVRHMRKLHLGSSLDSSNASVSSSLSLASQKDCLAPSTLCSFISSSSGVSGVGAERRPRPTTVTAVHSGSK

[19] = target: Calcium/calmodulin-dependent protein kinase type 1D (Homo sapiens) (UniProt Q8IU85); details: at 1 µM
[20] = target: Calcium/calmodulin-dependent protein kinase type II subunit alpha (Homo sapiens) (UniProt Q9UQM7); details: at 0.1 µM;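 further: reported values are averages (mean inhibition of CAMK2A)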
Sequence of Calcium/calmodulin-dependent protein kinase type II subunit alpha (Homo sapiens) (Q9UQM7 whole entry): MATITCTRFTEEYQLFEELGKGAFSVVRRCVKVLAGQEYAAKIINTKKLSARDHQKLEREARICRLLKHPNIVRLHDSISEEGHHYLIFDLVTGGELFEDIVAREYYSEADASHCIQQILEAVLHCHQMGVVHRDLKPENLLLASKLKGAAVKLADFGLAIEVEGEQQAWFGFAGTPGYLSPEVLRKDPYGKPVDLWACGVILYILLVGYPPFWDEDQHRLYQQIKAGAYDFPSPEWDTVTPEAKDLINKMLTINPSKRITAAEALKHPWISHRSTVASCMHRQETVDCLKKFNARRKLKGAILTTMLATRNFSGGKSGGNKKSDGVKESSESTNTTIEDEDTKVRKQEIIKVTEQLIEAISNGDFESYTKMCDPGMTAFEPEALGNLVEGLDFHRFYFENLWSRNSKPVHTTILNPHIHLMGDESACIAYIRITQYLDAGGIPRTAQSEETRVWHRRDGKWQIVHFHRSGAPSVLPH

Sequence of Ribosomal protein S6 kinase alpha-6 (Homo sapiens) (Q9UK32 whole entry): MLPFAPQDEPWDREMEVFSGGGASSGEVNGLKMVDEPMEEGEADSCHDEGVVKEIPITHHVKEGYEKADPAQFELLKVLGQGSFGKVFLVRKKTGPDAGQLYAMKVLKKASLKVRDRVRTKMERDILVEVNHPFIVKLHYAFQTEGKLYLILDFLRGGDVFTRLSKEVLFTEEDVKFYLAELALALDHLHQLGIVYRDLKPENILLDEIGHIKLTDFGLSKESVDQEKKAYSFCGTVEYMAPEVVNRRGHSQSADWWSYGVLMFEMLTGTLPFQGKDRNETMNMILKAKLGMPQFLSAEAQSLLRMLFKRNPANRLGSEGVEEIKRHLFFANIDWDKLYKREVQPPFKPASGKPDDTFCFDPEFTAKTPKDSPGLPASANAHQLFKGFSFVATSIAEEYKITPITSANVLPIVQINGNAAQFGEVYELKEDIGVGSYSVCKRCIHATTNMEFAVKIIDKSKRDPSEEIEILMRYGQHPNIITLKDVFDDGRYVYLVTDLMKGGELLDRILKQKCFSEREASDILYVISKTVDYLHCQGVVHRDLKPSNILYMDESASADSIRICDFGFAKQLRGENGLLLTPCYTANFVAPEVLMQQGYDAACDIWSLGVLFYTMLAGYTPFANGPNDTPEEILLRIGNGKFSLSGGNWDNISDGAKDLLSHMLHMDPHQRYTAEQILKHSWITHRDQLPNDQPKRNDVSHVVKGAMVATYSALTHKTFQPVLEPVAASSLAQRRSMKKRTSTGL

SMILES | inhibition [1] | inhibition [2] | inhibition [3] | inhibition [4] | inhibition [5] | inhibition [6] | inhibition [7] | inhibition [8] | inhibition [9] | inhibition [10] | inhibition [11] | inhibition [12] | inhibition [13] | inhibition [14] | inhibition [15] | inhibition [16] | inhibition [17] | inhibition [18] | inhibition [19] | inhibition [20]
Nc1nccc(-c2c(-c3ccc(F)cc3)ncn2C2CCNCC2)n1 | 4.21% and 1.38% | 0.06% and 1.23% | 2.06% and 1.69% | -3% and 1.37% | 0.49% and 1.29% | -1.13% and 1.78% | -2.95% and -0.32% | -1.82% and 0.38% | 0.26% and 0.1% | -1.29% and 1.97% | -2.2% and 1.34% | 3.5% and 3.71% | 8.02% and 2.99% | 1.03% and 0.08% | 5.8% and 0.48% | 1.95% and 0.03% | 7.44% and 0.24% | -0.73% and -0.33% | 0.76% and -0.11% | -5.11% and -1.58%
CS(=O)(=O)CCNCc1ccoc1-c1ccc2ncnc(Nc3ccc(OCc4ccccc4)cc3)c2c1 | -0.72% | 2.02% | 1.39% | 2.28% | -3.3% | 5.61% | 1.1% | -0.71% | -0.55% | 0.46% | 1.14% | 2.3% | 2.12% | -0.34% | -0.87% | 0.28% | 1.27% | -0.18% | -0.02% | -0.63%
OCCCNc1nccc(-c2c(-c3ccc(F)cc3)nn3cc(C(F)(F)F)ccc23)n1 | 2.38% | 2.5% | 1.43% | 1.44% | 5.76% | 1.97% | 2.06% | 2.58% | 1.3% | -0.71% | 3.17% | 0.07% | 3.25% | 1.56% | 3.4% | 1.44% | 3.37% | -0.48% | 3.05% | 2.38%
CC1=C(C(=O)Nc2ccc3[nH]nc(C)c3c2)C(c2ccc(C(F)(F)F)cc2)CC(=O)N1 (stereo not given) | 18.9% | 2.07% | 7.21% | 0.38% | 5.99% | 1.33% | 6.15% | 4.08% | 24.4% | -0.12% | 7.41% | 6.8% | 31.1% | 4.32% | 21.3% | 6.42% | 32.6% | 0.54% | 2.58% | 1.45%
Cc1cc(O)cc(C)c1/C=C/c1cncc(C(=O)OC(C)(C)C)c1 | 1.11% | 1.6% | 2.22% | 3.61% | 4.38% | 3.8% | 0.63% | 2.74% | 3.91% | 2.92% | 4.01% | 1.92% | 4.1% | 0.6% | 5.15% | 2.26% | 3.54% | -0.01% | 1.19% | 1.37%
COc1cccc(Nc2nccc(-c3cnn4ncccc34)n2)c1 | 4.34% | 1.84% | 9.81% | 7.46% | 6.98% | -0.45% | 2.03% | 2.19% | 10.9% | -3.44% | 7.99% | 52.8% | 71% | 0.63% | 6.67% | 0.75% | 10.4% | -0.48% | 4.71% | 4.77%
CS(=O)(=O)CCNCc1ccc(-c2ccc3ncnc(Nc4ccc(OCc5ccccc5)cc4)c3c2)o1 | 1.11% | 5.01% | 2.28% | 2.02% | 1.93% | 3.54% | 1.87% | 2.94% | 3.44% | 2.07% | 4.61% | -0.27% | 1.06% | 1.11% | 1.23% | 2.82% | 4.33% | 0.33% | 1.27% | 2.27%
